# Assay results as given in PubChem BioAssay (NCATS).
# Results filed as inconclusive are left out. A call without a number means that no potency is given here. Activity calls are given as the source filed them. Calls follow the shape of the full dose curve.
# Biological target: Nucleoprotein (Lymphocytic choriomeningitis virus (strain Armstrong)) (UniProt P09992)
# Assay: qHTS for Inhibitors of the Functional Ribonucleoprotein Complex (vRNP) of Lymphocytic Choriomeningitis Arenaviruses (LCMV): LCMV Primary Screen - GLuc reporter signal (AID 1347086); also: nearly all actives have a fitted effect of over 70% in size
# Settings: LCMV minigenome vRNP cell assay, Gaussia luciferase reporter; series mostly up to 57.5 µM
# Chain of Nucleoprotein (Lymphocytic choriomeningitis virus (strain Armstrong)) (P09992 whole entry, looked up): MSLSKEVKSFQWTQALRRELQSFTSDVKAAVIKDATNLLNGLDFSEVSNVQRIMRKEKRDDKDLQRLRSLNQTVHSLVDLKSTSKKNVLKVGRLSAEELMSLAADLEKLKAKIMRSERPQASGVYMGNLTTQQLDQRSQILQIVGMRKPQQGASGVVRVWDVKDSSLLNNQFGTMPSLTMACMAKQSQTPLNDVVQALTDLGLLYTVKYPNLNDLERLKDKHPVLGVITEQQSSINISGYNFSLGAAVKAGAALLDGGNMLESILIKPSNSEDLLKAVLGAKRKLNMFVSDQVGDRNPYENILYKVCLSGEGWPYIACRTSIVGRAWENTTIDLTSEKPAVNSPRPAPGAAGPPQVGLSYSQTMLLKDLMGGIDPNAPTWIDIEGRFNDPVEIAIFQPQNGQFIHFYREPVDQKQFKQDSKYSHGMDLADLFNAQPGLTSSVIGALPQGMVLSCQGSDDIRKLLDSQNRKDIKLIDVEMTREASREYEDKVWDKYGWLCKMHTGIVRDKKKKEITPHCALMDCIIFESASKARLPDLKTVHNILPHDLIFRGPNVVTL
SMILES,Potency,"activity change, negative = inhibition"
COc1ccc(-c2coc3cc(O[C@@H]4O[C@H](CO)[C@@H](O)[C@H](O)[C@H]4O)c(OC)cc3c2=O)cc1,inactive,
N[C@H](CSSC[C@@H](N)C(=O)O)C(=O)O,inactive,
CC1(C)Oc2cc3oc(=O)ccc3cc2C[C@@H]1O,inactive,
C=C[C@@H]1CN2CC[C@@H]1C[C@H]2[C@H](O)c1ccnc2ccc(OC)cc12,inactive,
COC1[C@@H](O[C@@H]2O[C@H](C)[C@@H](O[C@H]3C[C@@](C)(O)[C@H](OC(=O)CC(C)C)[C@H](C)O3)[C@H](N(C)C)[C@H]2O)[C@@H](CC=O)C[C@@H](C)[C@@H](O)/C=C/C=C/C[C@@H](C)OC(=O)C[C@H]1OC(C)=O (stereo not given in full),inactive,
CCCCCCCCCCCC,inactive,
CC1=C(/C=C/C(C)=C/C=C/C(C)=C/C=C/C=C(C)/C=C/C=C(\C)C=O)C(C)(C)CCC1,inactive,
CCCCCCCCCCCCCCCCCCCCCCCCCCCCCC,inactive,
CC(=O)OCC(=O)[C@@]1(O)CC[C@H]2[C@@H]3CCC4=CC(=O)C=C[C@]4(C)[C@@H]3[C@@H](O)C[C@@]21C,inactive,
COc1cc(CCc2cc(NC(=O)c3ccc(N4C[C@@H](C)N[C@@H](C)C4)cc3)n[nH]2)cc(OC)c1,inactive,
CC(C)=CCc1c(O)cc(O)c2c1OC(c1ccc(O)cc1)CC2=O (stereo not given),inactive,
C[N+](C)(C)CCOP(=O)([O-])OC[C@H](O)CO,inactive,
CC(C)(O)CC[C@H](OC(=O)c1ccccc1)[C@](C)(O)[C@H]1CC[C@@]2(O)C3=CC(=O)[C@@H]4C[C@@H](O)[C@H](O)C[C@]4(C)C3CC[C@]12C (stereo not given in full),inactive,
Cc1c(O)ccoc1=O,inactive,
O=C(O)C1=CO[C@@H](O[C@@H]2O[C@H](CO)[C@H](O)[C@H](O)[C@H]2O)[C@@H]2C(CO)=CC[C@H]12,inactive,
CC(C)C1C(=O)O[C@@H]2CCN3CC=C(COC(=O)[C@](C)(O)[C@]1(C)O)[C@H]23 (stereo not given in full),inactive,
c1coc(Cn2cccc2)c1,inactive,
COc1ccc2cc1Oc1ccc(cc1)CC1c3cc(c(OC)cc3CCN1C)Oc1c(OC)c(OC)c(OC)c3c1C(C2)N(C)CC3 (stereo not given),inactive,
CCCCCCCCC(=O)OCC,inactive,
C[C@@H]1C[C@@H]2OC(=O)[C@]3(C)[C@H]2[C@@H](OC3(C)O)[C@]2(C)C(=O)C=C[C@H]12 (stereo not given in full),inactive,

SMILES,Potency,"activity change, negative = inhibition"
O=c1ccc2ccc(O[C@@H]3O[C@H](CO[C@@H]4OC[C@](O)(CO)[C@H]4O)[C@@H](O)[C@H](O)[C@H]3O)cc2o1,inactive,
CC(C)C1=CC2=CC[C@@H]3[C@](C)(CCC[C@@]3(C)C(=O)O)[C@H]2CC1,inactive,
O=c1ccn([C@H]2C[C@H](O)[C@@H](CO)O2)c(=O)[nH]1,inactive,
CCNc1nc(N)nc(Cl)n1,inactive,
CC(C)c1noc(N2CCC(COc3ccc(-c4ccc(S(C)(=O)=O)cc4)nc3)CC2)n1,inactive,
CCCCCCOC(=O)CCC,inactive,
CCC(=O)OCC(=O)[C@@]1(OC(=O)CC)[C@@H](C)C[C@@H]2[C@H]3CCC4=CC(=O)C=C[C@]4(C)[C@@]3(F)[C@@H](O)C[C@@]21C,inactive,
Cc1csc(NC(=O)c2sc3nc4c(c(C(F)(F)F)c3c2N)CCC4)n1,inactive,
CCCCCC(=O)OCC,inactive,
Cn1c(N2CCCCS2(=O)=O)nc(C(=O)NCc2ccc(F)cc2)c(O)c1=O,inactive,
O=c1c(O)c(-c2ccccc2O)oc2cc(O)cc(O)c12,inactive,
C[C@@H](O)CCC[C@H](O)/C=C/[C@H]1[C@H](O)CC(=O)[C@@H]1C/C=C\CCCC(=O)O,,-73.7% [at 5.82 µM] (inactive)
CCCCCC/C=C/C=O,inactive,
c1cnc2c(-c3nccc4c3[nH]c3ccccc34)cccc2c1,inactive,
Cc1cc(CS(=O)(=O)c2ccccc2)cc(OCc2ccc(CN3CCC[C@H]3CO)cc2)c1,inactive,
CC1=CC2OC3CC4OC(=O)C=CC=CC(=O)OCCC(C)C(O)C(=O)OCC2(CC1O)C4(C)C31CO1 (stereo not given),inactive,
C[C@@H]1CCCCCCCCCCC1=O,inactive,
COc1ccc2[nH]cc(CCO)c2c1,inactive,
COc1ccc2c3c([nH]c2c1)C(C)NCC3 (stereo not given),inactive,
CCc1nccc2c1[nH]c1ccccc12,inactive,
